Drawing on PubChem BioAssay (NCATS), this text covers Potency for 40 molecules.

Each structure is given as a SMILES string. “And” between values parts separate entries of the source, which are not always exact repeats. Equal entries are not always repeated. The source holds several records for some structures; these can differ, active in one and inactive in another. The source made the active and inactive calls.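 How the source made its calls: active means compounds whose dose series gives a full or clear partial fitted curve of increased nuclear translocation; inconclusive means weak partial curve or effect only at the top dose; inactive means no dose-dependent translocation response.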
Potency means the concentration at half of the fitted maximal effect.

Chain of Glucocorticoid receptor (Homo sapiens) (P04150 whole entry, looked up): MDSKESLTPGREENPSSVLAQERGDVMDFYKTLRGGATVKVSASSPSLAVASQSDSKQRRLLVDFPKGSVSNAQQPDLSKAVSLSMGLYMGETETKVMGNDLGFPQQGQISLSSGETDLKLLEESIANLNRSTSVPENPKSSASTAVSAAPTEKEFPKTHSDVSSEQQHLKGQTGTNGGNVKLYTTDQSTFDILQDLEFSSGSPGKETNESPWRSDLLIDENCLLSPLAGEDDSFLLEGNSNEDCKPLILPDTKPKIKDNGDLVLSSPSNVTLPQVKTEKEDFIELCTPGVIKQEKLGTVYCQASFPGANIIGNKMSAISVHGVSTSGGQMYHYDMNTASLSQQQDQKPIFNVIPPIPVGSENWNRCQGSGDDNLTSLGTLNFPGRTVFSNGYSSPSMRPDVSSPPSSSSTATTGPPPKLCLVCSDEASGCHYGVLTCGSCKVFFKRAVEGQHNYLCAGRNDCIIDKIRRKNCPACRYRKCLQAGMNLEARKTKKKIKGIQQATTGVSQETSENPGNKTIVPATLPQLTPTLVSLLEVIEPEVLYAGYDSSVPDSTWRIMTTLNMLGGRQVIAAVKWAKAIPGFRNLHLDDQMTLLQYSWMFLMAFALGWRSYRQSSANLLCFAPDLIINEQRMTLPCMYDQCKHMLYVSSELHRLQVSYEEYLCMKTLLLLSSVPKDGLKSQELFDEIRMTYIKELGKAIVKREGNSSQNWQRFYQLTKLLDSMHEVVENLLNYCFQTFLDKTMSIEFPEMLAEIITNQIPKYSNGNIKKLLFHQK

This assay concerns the target Glucocorticoid receptor (Homo sapiens) (UniProt P04150). Put plainly: GR-GFP Redistribution (AID 450). The settings on record: U2OS GR-GFP nuclear translocation, laser cytometry, 2 h. From the text:
NIH Molecular Libraries Screening Centers Network [MLSCN]
NIH Chemical Genomics Center [NCGC]
The glucocorticoid receptor (GR) Redistribution assay (BioImage) enables the visualization of GR cytoplasmic to nuclear translocation by the use of a GR-GFP fusion. GR is normally cytosolic, however ligands such as dexamethasone, cause nuclear translocation where the protein binds to response elements and interacts with various co-factors to modulate transcription. Because both functional agonists and antagonists can induce nuclear translocation, this assay can detect ligands regardless of their effects on gene expression. GR-GFP expressing U20S cells were used here. Dexamethasone was the positive control for translocation and data normalization. Detection of nuclear translocation was performed in 1536-well plates using the Acumen laser scanning plate cytometer (TTP LabTech). Validation of this assay and a detailed protocol have been described.
NCGC Assay Protocol Summary:
GR-GFP U2OS cells were maintained in DMEM with Glutamax and high glucose, 1% v/v penicillin-streptomycin, and 0.5 mg/mL Geneticin. For cell culture, 10% […] fetal bovine serum (FBS) was used (Invitrogen #26140-079). For cell plating 10% dextran, charcoal-stripped FBS (Hyclone SH30068.03) was used. U2OS cells were trypsin treated, suspended in medium, and passed through a 40 um basket filter. The cells were seeded at 600 cells/5 uL/well into clear-bottom black sided 1536-well plates and incubated for approximately 20 hrs, 37degC, 5%, CO2 in a tissue culture incubator. Twenty-three nL of compound was delivered by pin tool and the plates were incubated as above for 2 hrs. The compounds were tested as a 7-point titration ranging from 46 uM to 0.6 nM. The cells were fixed using the Kalypsys Washer/Dispenser station. The fixing protocol involved aspiration of the cell media, addition of 6 uL/well of PBS, aspiration of PBS, addition of 5uL/well of 100% methanol, aspiration of methanol, and addition of 3 uL/well PBS with 1.5 uM propidium iodide (PI). The plates were read by the Acumen Explorer using a 1 x 8 um scan of the whole well area. PI fluorescence triggered the collection of PI and GFP signals. A nuclei population was defined by a 10 to 100 um width and depth filter that eliminated small and large fluorescent particles. Two subpopulations of nuclei were then defined by peak intensity of GFP fluorescence to obtain translocated and untranslocated objects. The number of translocated objects was used for data normalization.
Keywords: NIH Roadmap, MLSCN, MLI, MLSMR, sOGT, qHTS, NCGC
As to `CC(C)(O)[C@H]1O[C@@H]2CC[C@]3(C)[C@@]4(C)c5[nH]c6ccccc6c5C[C@@H]4CC[C@]3(O)C2=CC1=O`, the Potency is 6.76e-05 µM (active).

Take `Oc1ccc2c3c1O[C@H]1c4[nH]c5ccccc5c4C[C@]4(O)[C@H](C2)N(CC2CC2)CC[C@@]314`: the Potency is > 46 µM (inactive).

As to `CC1=C[C@@H]2c3cccc4[nH]cc(c34)C[C@H]2N(C)C1`, the Potency is > 46 µM (inactive).

As to `C/C(=C\C=C/[C@@H](C)C(=O)O)[C@H]1CN[C@H](C(=O)O)[C@@H]1CC(=O)O`, the Potency was > 46 µM (inactive).

Consider `CCCOc1ccc2[nH]cc(C3=CCNCC3)c2n1`, for which the Potency is > 46 µM (inactive).

For `CCN1C[C@]2(COC(=O)c3ccccc3N3C(=O)C[C@H](C)C3=O)CC[C@H](OC)[C@@]34[C@@H]5C[C@H]6[C@H](OC)[C@H]5[C@](O)(C[C@@H]6OC)[C@@](O)([C@@H](OC)[C@@H]23)[C@@H]14`, the Potency was > 46 µM (inactive).

`CC(=O)C1=C(O)[C@@H]2[C@@H]3c4c[nH]c5cccc(c45)C[C@@H]3C(C)(C)N2C1=O`: the Potency was > 46 µM (inactive).

`CS(=O)(=O)Nc1ccc(Cc2noc(-c3ccc4[nH]cc(CCN)c4c3)n2)cc1`: the Potency is > 46 µM (inactive).

Regarding `COC(=O)N1CCN(C(=O)Cc2ccc(Cl)c(Cl)c2)[C@H](CN2CCCC2)C1`, the Potency was > 46 µM (inactive) and 1.28 µM (active).

With `CC(=O)N1CC[N+](C)(C)CC1`, the Potency is > 46 µM (inactive).

As for `O=C(O)[C@H]1[C@H]2CN[C@H](C(=O)O)[C@H]21`, the Potency is > 46 µM (inactive).

Take `CCOC(=O)c1ncn2c1[C@H]1CCCN1C(=O)c1cc(OC)ccc1-2`: the Potency was > 46 µM (inactive).

For the molecule `Cc1ccc(C[N+](C)(C)C)o1`, the Potency is > 46 µM (inactive).

Turning to `CC[N+](CC)(CCCNC1=CC(=O)C(NCCC[N+](CC)(CC)Cc2ccccc2)=CC1=O)Cc1ccccc1`, the Potency was > 46 µM (inactive).

Regarding `Cn1cc(C(=O)C(=O)N[C@H]2CN3CCC2CC3)c2ccccc21`, the Potency was > 46 µM (inactive).

Regarding `CC(C)(c1ccc(OC[C@@H]2CO2)cc1)c1ccc(OC[C@H]2CO2)cc1`, the Potency was > 46 µM (inactive).

As to `CC(C)[C@@]1(NC(=O)[C@@H]2C[C@H]3c4cccc5[nH]cc(c45)C[C@@H]3N(C)C2)O[C@@]2(O)[C@H]3CCCN3C(=O)[C@H](Cc3ccccc3)N2C1=O`, the Potency is > 46 µM (inactive).

On to `NC(=NCc1ccc(Cl)cc1)SCCCc1cnc[nH]1`, for which the Potency is > 46 µM (inactive).

For the molecule `CN1C[C@H](CNC(=O)OCc2ccccc2)C[C@H]2c3cccc4c3c(cn4C)C[C@@H]21`, the Potency is > 20.6 µM (inactive).

Regarding `C=CCN1C[C@H](C)N([C@@H](c2ccccc2)c2ccc(C(=O)N(CC)CC)cc2)C[C@H]1C`, the Potency is > 46 µM (inactive).

`CCOC(=O)c1cc2c(cn1)[nH]c1ccccc12`: the Potency is > 20.6 µM (inactive).

For `CCCn1c(C)c(C(=O)c2cccc3ccccc23)c2ccccc21`, the Potency is > 46 µM (inactive).

As for `C[C@H](N)Cc1cnc[nH]1`, the Potency was > 46 µM (inactive).

Regarding `COC(=O)c1cc2c(cn1)[nH]c1ccccc12`, the Potency is > 46 µM (inactive).

In the case of `N[C@H](CP(=O)(O)O)C(=O)O`, the Potency is > 46 µM (inactive).

With `CC(C)(O)[C@@H]1[C@H]2OC(=O)[C@@H]1[C@]1(O)C[C@H]3O[C@]34C(=O)O[C@H]2[C@@]14C` (tested in a mixture with another compound), the Potency was > 46 µM (inactive).

Consider `COC(=O)/C=C\C(=O)N[C@@H]1CC[C@@]2(O)[C@H]3Cc4ccc(O)c5c4[C@@]2(CCN3CC2CC2)[C@@H]1O5`, for which the Potency was > 46 µM (inactive).

As to `C=C(C)CN1CC[C@@]23c4c5ccc(O)c4O[C@H]2c2[nH]c4ccccc4c2C[C@]3(O)[C@@H]1C5`, the Potency was > 46 µM (inactive).

For `C[C@](N)(CCP(=O)(O)O)C(=O)O`, the Potency was > 46 µM (inactive).

Regarding `CN1CCN(c2ccc3ccccc3n2)CC1`, the Potency was > 46 µM (inactive).

With `Cc1nc(N)sc1CCN`, the Potency was > 46 µM (inactive).

As for `NC(N)=NCCCCCCCCCCN=C(N)N`, the Potency was > 46 µM (inactive).

On to `C=C(C)[C@H]1CN[C@H](C(=O)O)[C@@H]1CC(=O)O`, for which the Potency is > 46 µM (inactive).

As for `NC[C@H](CC(=O)O)c1ccc(Cl)cc1`, the Potency was > 46 µM (inactive).

For `Fc1ccc(C(OCCN2CCN(C/C=C\c3ccccc3)CC2)c2ccc(F)cc2)cc1`, the Potency is > 46 µM (inactive).

Take `Cc1cccc([C@H](C)c2cnc[nH]2)c1C`: the Potency is > 46 µM (inactive).

In the case of `C#CCN1C(C)=C(C(=O)CCO)[C@@H](c2cccc(-n3oo3)c2)C(C(=O)OC)=C1C`, the Potency is > 46 µM (inactive).

For the molecule `NC(N)=Nc1ccc2[nH]c3c(c2c1)C[C@]1(O)[C@@H]2Cc4ccc(O)c5c4[C@]1(CCN2CC1CC1)[C@@H]3O5`, the Potency is > 46 µM (inactive).

Turning to `NC(=NCCc1ccc(I)cc1)SCCCc1cnc[nH]1`, the Potency was > 46 µM (inactive).

On to `NC[C@@H](CC(=O)O)c1ccc(Cl)cc1`, for which the Potency was > 20.6 µM (inactive) and > 46 µM (inactive).
